16 compounds from PubChem BioAssay can be followed below.

Experiment [1] in a line: binders of probe aFSTL3 on microarray, primary screen, stem cell growth factor project, biochemical, small-molecule microarray, fluorescence 635/667 (AID 1064).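 Note: measures binding of the biotinylated anti-FSTL3 antibody to printed compounds.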 Conditions: higher = more signal.
Experiment [2] in a line: binders from COS7 lysate, DM2A8 probe, primary screen, torsin A project, cell lysate, small-molecule microarray, fluorescence 635/667 (AID 1065). As to conditions: higher = more signal, COS7 lysate expressing mutant human TOR1A.
Experiment [3] can be described thus: binders of probe aFGF2 on microarray, primary screen, stem cell growth factor project, biochemical, small-molecule microarray, fluorescence 635/667 (AID 1067).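 Note: measures binding of biotinylated aFGF2 protein to printed compounds on slides; z-score merges feature fluorescence and signal-to-noise across triplicate slides.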 As to conditions: higher = more signal.
Experiment [4] is described as follows: binders of probe aFGF10 on microarray, primary screen, stem cell growth factor project, biochemical, small-molecule microarray, fluorescence 635/667 (AID 1071).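 Note: score merges 667 nm spot intensity and signal to noise from triplicate slides.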 As to conditions: higher = more signal.
Experiment [5] deals with Neurogenic locus notch homolog protein 2 (Homo sapiens) (UniProt Q04721). In words: Notch2 binders on small-molecule microarrays, primary screen, biochemical, small-molecule microarray, 635 nm fluorescence, stem cell growth factors (AID 1073). As to conditions: Notch2 binding, higher = more signal.
Chain of Neurogenic locus notch homolog protein 2 (Homo sapiens) (Q04721 whole entry, looked up, canonical isoform): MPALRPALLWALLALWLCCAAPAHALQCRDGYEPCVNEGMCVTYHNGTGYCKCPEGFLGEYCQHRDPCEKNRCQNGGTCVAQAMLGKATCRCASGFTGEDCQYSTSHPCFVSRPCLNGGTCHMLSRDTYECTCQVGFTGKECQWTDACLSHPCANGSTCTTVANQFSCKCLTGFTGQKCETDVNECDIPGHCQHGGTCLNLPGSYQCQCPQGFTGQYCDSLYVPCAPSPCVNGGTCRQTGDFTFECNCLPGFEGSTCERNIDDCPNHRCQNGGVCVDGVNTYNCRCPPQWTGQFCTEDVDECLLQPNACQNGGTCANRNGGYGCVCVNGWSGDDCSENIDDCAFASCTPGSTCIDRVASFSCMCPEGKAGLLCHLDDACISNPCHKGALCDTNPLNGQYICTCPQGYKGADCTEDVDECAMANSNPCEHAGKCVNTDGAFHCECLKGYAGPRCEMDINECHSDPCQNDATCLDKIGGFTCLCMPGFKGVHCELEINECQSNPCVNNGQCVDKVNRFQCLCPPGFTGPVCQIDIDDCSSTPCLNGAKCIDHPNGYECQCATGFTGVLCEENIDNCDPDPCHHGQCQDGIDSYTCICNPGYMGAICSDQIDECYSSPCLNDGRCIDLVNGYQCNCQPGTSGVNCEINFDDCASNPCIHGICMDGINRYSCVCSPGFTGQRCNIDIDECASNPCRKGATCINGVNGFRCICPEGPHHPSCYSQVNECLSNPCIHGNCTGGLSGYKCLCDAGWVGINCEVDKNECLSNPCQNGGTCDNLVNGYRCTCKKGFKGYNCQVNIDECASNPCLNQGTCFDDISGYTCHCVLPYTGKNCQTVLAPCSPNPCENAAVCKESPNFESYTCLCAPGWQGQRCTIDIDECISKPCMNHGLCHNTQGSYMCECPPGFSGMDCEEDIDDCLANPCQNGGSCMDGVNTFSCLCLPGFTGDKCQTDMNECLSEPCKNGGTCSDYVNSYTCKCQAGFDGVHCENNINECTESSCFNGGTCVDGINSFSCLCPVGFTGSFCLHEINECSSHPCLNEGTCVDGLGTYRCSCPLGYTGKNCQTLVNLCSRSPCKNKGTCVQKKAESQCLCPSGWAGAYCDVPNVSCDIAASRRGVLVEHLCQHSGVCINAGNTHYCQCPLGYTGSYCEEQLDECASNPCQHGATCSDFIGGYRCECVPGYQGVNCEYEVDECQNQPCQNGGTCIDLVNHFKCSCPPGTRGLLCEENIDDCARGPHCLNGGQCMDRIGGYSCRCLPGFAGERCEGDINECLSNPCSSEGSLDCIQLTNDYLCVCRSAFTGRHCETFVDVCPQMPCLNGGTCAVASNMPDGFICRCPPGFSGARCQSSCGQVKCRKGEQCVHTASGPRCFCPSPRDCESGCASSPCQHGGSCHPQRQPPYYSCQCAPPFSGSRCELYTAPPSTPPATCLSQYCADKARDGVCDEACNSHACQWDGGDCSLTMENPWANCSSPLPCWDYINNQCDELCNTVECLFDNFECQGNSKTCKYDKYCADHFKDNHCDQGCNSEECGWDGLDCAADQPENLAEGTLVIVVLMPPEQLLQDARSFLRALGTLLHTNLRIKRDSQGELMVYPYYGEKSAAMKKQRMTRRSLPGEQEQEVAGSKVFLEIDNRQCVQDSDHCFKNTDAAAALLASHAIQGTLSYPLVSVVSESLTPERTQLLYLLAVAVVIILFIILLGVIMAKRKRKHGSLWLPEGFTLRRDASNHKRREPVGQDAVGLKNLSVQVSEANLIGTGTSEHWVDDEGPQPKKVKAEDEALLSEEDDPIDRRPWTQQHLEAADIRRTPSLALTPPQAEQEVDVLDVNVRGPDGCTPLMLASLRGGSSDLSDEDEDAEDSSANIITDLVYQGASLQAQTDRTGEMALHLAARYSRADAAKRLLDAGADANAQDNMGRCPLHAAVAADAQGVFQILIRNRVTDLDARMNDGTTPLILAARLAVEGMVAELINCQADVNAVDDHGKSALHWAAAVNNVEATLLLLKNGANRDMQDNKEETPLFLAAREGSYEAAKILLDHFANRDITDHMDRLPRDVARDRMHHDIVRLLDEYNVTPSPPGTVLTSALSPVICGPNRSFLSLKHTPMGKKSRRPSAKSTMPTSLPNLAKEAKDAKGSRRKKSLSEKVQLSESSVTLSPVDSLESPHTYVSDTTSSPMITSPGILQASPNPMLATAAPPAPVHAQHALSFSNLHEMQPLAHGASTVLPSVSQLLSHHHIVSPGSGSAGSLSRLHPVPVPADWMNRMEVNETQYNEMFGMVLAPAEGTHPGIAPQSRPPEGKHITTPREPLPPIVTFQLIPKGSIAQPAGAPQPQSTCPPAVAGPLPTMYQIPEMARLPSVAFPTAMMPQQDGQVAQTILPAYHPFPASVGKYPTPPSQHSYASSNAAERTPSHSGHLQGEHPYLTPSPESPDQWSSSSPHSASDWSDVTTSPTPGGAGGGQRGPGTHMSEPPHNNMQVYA
Experiment [6] addresses Pro-neuregulin-1, membrane-bound isoform (Homo sapiens) (UniProt Q02297). In words: NRG1 binders on small-molecule microarrays, primary screen, psychiatric disease protein project, biochemical, small-molecule microarray, fluorescence 635/667 (AID 1075).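 Note: score combines 667 nm spot fluorescence with signal to noise.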 Conditions: NRG1 binding, 635 nm fluorescence, higher = more signal.
For experiment [7], the system named is Neuregulin-1 EGF-like domain. In words: binders of neuregulin-1 EGF-like domain, primary screen, biochemical, small-molecule microarray, 635 nm fluorescence (AID 1081).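 Note: binding of the protein to compounds printed on small-molecule microarray slides.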 As to conditions: small-molecule microarray binding, higher = more signal.
Experiment [8] is described as follows: FRG1 promoter luciferase signal modulators, primary screen, FRG1 inhibition for FSHD, cell-based, C2C12 myotubes, firefly/Renilla luciferase, luminescence (AID 1084). As to conditions: higher = more signal, called active from +8 up or from −8 down.
Experiment [9] in a line: binders of probe aFST on microarray, primary screen, stem cell growth factor project, biochemical, small-molecule microarray, fluorescence 635/667 (AID 1086).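 Note: score merges 667 nm fluorescence with signal-to-noise of each printed compound spot.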 Conditions: higher = more signal.
Experiment [10] in a line: binders of probe aHhip on microarray, primary screen, stem cell growth factor project, biochemical, small-molecule microarray, fluorescence 635/667 (AID 1087).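 Note: score merges spot fluorescence at 667nm with spot signal to noise ratio.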 Conditions: higher = more signal.

The source made the active and inactive calls.

Chain of Pro-neuregulin-1, membrane-bound isoform (Homo sapiens) (Q02297 whole entry, looked up, the tested form may be a part, canonical isoform): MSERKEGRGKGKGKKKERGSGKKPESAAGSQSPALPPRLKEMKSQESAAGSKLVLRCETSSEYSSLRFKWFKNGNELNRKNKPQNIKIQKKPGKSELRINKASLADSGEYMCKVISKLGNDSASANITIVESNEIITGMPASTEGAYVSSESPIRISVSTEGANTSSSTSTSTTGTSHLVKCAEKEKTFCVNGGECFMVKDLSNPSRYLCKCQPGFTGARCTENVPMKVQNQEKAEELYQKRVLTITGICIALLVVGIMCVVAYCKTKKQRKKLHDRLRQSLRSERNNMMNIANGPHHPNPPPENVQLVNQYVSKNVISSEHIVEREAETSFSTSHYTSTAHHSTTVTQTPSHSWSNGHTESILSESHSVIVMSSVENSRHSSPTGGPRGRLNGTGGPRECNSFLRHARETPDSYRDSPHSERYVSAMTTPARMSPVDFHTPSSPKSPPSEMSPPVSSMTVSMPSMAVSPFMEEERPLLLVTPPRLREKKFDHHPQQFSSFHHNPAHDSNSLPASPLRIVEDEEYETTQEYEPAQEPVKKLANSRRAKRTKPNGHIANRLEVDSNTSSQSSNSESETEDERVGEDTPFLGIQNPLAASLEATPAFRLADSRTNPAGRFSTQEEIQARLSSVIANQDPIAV

As to `C=CC[C@@]1(C(=O)N2CCOCC2)N=C(c2ccc(OCCCO)cc2)O[C@@H]1c1ccccc1N=[N+]=[N-]`, the composite z-score in [1] is 0.529; in [2], 0.985; in experiment [3], -0.0073; in experiment [4] it was 0.853; in [5] it was 1.53; in experiment [6], 1.44. Besides, the composite z-score worked out at 1.19 in experiment [7], 0.993 in experiment [9] and 0.21 in experiment [10]. Further, the z-score in experiment [8] is -0.469 (inactive).
For the compound `COCCOC(=O)N1C(=O)[C@@]2(c3cc(C#CCNC(N)=O)ccc31)[C@H](c1ccccc1OCCO)N1[C@H](c3ccccc3)[C@H](c3ccccc3)OC(=O)[C@H]1[C@@H]2C(N)=O`, the composite z-score in experiment [1] is -0.309; in experiment [2], 0.092; in experiment [3] it was -0.171; in experiment [4], 0.244; in experiment [5] it was 0.77; in experiment [6], 0.429. For the same compound, the composite z-score in [7] is 0.874; in [9] it was 0.477; in [10], -0.284. For the same compound, the z-score in experiment [8] is -1.33 (inactive).
For `C=C[C@H](C)[C@@H](O)c1ccc(O)c2ccccc12`, the composite z-score in experiment [1] is -0.161; in [2], -0.0359; in experiment [3], 0.126; in experiment [4] it was -0.749; in experiment [5], -1; in experiment [6], -0.329. Also, the composite z-score in [7] is -0.158; in experiment [9], -1.03; in experiment [10], 0.0274. Further, the z-score in experiment [8] is -0.202 (inactive).
Consider `COCCOC(=O)N1C(=O)[C@@]2(c3cc(C#Cc4ccc(OC)cc4)ccc31)[C@H](C(=O)N1CCN(c3ncccn3)CC1)[C@H]1C(=O)O[C@H](c3ccccc3)[C@H](c3ccccc3)N1[C@@H]2c1ccc(O)cc1`, for which the composite z-score was 0.104 in [1]; 0.0053 in [2]; -0.144 in experiment [3]; 0.464 in [4]; -0.202 in experiment [5]; 0.169 in experiment [6]. Also, the figures for the composite z-score in experiment [7], in experiment [9] and in experiment [10] were 0.542, 0.218 and -0.0994, respectively. Further, the z-score in experiment [8] was -1.3 (inactive).
As for `CC=CC(O)C1C=CC2C(=O)N(c3ccccc3)C(=O)C2N1Nc1ccc(C(C)C)cc1` (stereo not given), the composite z-score in experiment [1] is 0.0035; in experiment [2], 0.238; in experiment [3], 0.125; in experiment [4], 0.771; in [5], 1.65; in [6], 1.52. Also, the composite z-score is 1.26 in [7], 1.16 in experiment [9] and -0.0024 in experiment [10]. For the same compound, the z-score in experiment [8] was 0.715 (inactive).
Turning to `CCCN1C(=O)[C@]2(COC(c3ccc(OCCCO)cc3)=N2)Cc2ccccc21`, the composite z-score was found to be 0.955 in [1]; 0.325 in [2]; 0.0092 in experiment [3]; 0.251 in experiment [4]; 0.419 in experiment [5]; 1.41 in [6]. Moreover, the composite z-score in experiment [7] amounted to 1.18; in experiment [9], 0.486; in experiment [10] it was 0.0044. Besides, the z-score in experiment [8] is -0.0593 (inactive).
On to `CC(C)NC(=O)[C@@H]1c2ccccc2C(=O)N(Cc2ccccc2)[C@H]1c1ccc(CO)cc1`, for which the composite z-score in experiment [1] was 0.726; in experiment [2], 0.0445; in experiment [3], 0.0411; in [4] it was 0.365; in experiment [5], -1.1; in [6], 1.06. Further, the composite z-score in [7] is 1.36; in experiment [9], -0.194; in experiment [10], -0.191. Moreover, the z-score in experiment [8] is -1.1 (inactive).
On to `C=C[C@@H](COC(C)=O)N(Cc1ccccc1[N+](=O)[O-])S(=O)(=O)c1ccc(Br)cc1`, for which the composite z-score is 0.0537 in experiment [1]; 0.98 in experiment [2]; 0.033 in [3]; 0.372 in experiment [4]; 1.01 in [5]; 0.939 in experiment [6]. Besides, the figures for the composite z-score in [7], in experiment [9] and in experiment [10] were 0.974, 0.399 and 0.0524, respectively. Also, the z-score in [8] is -3.14 (inactive).
Take `COCCOC(=O)N1C(=O)[C@@]2(c3cc(C#CCCO)ccc31)[C@H](c1ccccc1OCCO)N1[C@H](c3ccccc3)[C@H](c3ccccc3)OC(=O)[C@H]1[C@@H]2C(=O)N1CCN(c2ncccn2)CC1`: the composite z-score in experiment [1] is 0.546; in experiment [2], -0.481; in experiment [3], 0.0763; in experiment [4], 0.949; in [5], 1.55; in experiment [6], 1.66. Besides, the figures for the composite z-score in experiment [7], in [9] and in experiment [10] were 1.26, 1.4 and 0.463, respectively. In experiment [8], the z-score was -1.54 (inactive).
Turning to `Cc1ccc(S[C@]2(C(=O)NC3CC3)CC(=O)N(Cc3ccccc3)[C@@H]2c2ccc(CO)cc2)cc1`, the composite z-score in [1] is 0.462; in experiment [2] it was -1.21; in experiment [3], -0.118; in experiment [4] it was -0.0824; in [5], -0.764; in [6], -0.419. For the same compound, the composite z-score in experiment [7] was 0.0059; in experiment [9] it was 0.135; in [10], -0.247. Besides, the z-score in [8] is -1.17 (inactive).
As to `CCOC(=O)C1=CC[C@@H](c2ccccc2Cl)N(S(=O)(=O)c2ccc(C)cc2)C1`, the composite z-score in [1] was 0.091; in experiment [2] it was -0.507; in [3], 0.102; in [4], 0.435; in experiment [5], 1.3; in experiment [6] it was 1.31. Besides, the composite z-score in [7] was found to be 0.828; in [9], 0.802; in experiment [10] it was 0.0373. The z-score in experiment [8] is -3 (inactive).
`COC(=O)[C@@]1(Cc2ccc(OC)cc2)[C@H]2c3cc(C(=O)N(C)C)n(Cc4c(OC)[nH]cc(C)c4=O)c3C[C@H]2CN1C(=O)c1ccccc1`: the composite z-score in experiment [1] was 0.522; in experiment [2], 0.0954; in [3] it was -0.102; in [4], 0.289; in experiment [5] it was 1.49; in experiment [6], 1.92. Also, the composite z-score in experiment [7] was 1.08; in [9], 0.927; in experiment [10] it was -0.444. The z-score in experiment [8] was -1.04 (inactive).
On to `COC(=O)[C@]1(Cc2ccccc2N=[N+]=[N-])N=C(c2ccc(OCCCO)cc2)O[C@@H]1c1ccccc1N=[N+]=[N-]`, for which the composite z-score in experiment [1] was -0.13; in [2] it was -0.126; in [3], -0.0512; in [4], -0.102; in [5], 0.374; in [6] it was 0.46. Besides, the composite z-score was 1.1 in experiment [7], 0.197 in experiment [9] and -0.0994 in experiment [10]. Besides, the z-score in experiment [8] was 3.58 (inactive).
As to `C=CCC(OC(C)=O)[C@@H]1[C@@H](N(Cc2cccc3ccccc23)C(=O)c2cccc3ccccc23)c2cc(OCCCO)ccc2N1C(=O)c1ccc2ccccc2n1` (stereo not given in full), the composite z-score was -0.218 in [1]; 0.215 in [2]; 0.0083 in experiment [3]; 0.281 in experiment [4]; -0.0258 in experiment [5]; -0.0137 in experiment [6]. In addition, the composite z-score in experiment [7] is -0.444; in experiment [9], 0.0846; in [10], 0.0826. For the same compound, the z-score in experiment [8] is -2.01 (inactive).
In the case of `CN1C(=O)C2C=CC(C(O)c3ccccn3)N(Nc3ccccc3)C2C1=O` (stereo not given), the composite z-score in experiment [1] is -0.0437; in experiment [2], 1.11; in [3], -0.0985; in [4] it was 0.479; in experiment [5] it was 0.766; in [6], 0.838. The composite z-score in [7] is 0.684; in [9], 0.113; in experiment [10], 0.176. Further, in [8], the z-score was 0.595 (inactive).
As to `COc1cc(C(O)C2C=CC3C(=O)N(c4ccccc4)C(=O)C3N2Nc2ccc(C#N)cc2)cc(OC)c1OC` (stereo not given), the composite z-score was found to be 0.606 in experiment [1]; 0.226 in [2]; 0.179 in [3]; 1.14 in experiment [4]; 1.67 in experiment [5]; 2.18 in experiment [6]. Further, the figures for the composite z-score in experiment [7], in experiment [9] and in experiment [10] were 1.41, 1.77 and 0.295, respectively. Besides, the z-score in experiment [8] is 0.209 (inactive).
